# Potency and affinity values are given separately. Unmarked numbers belong to inactive results. Activity calls are given as the source filed them.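 Rule for the calls: active = every replicate test called active, each showing a drop in signal with a fitted potency within twice the top tested dose; inconclusive = tests disagree, or fits are weak, flat midrange or poor; inactive = every test flat, rising or fitted past the limit.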
# Experiment: A549 cell cytotoxicity, dose response, cytotoxicity control, CellTiter-Glo luminescence, dry powder, set 18 (AID 1117290)
# Settings: A549 viability, CellTiter-Glo ATP luminescence, 72 h; series mostly up to 26 µM; activity change, negative = cytotoxicity: at the top concentration
SMILES,"activity change, negative = cytotoxicity [%]",outcome
COc1ccc(C(=O)Nc2cc(C(F)(F)F)ccc2N2CCCCC2)cc1S(=O)(=O)O,-16.3,–
Cc1ccc(NC(=O)NC2(C(=O)N3CCN(c4ccccc4)CC3)CCCCC2)cc1,-10.4,–
Cc1ccc(NC(=O)NC2(C(=O)N3CCOCC3)CCCCC2)cc1,-4.37,–
O=S(=O)(Nc1cc(C(F)(F)F)ccc1N1CCCCC1)c1ccc(Br)cc1,-10.4,–
Cc1ccc(NC(=O)NC2(C(=O)N3CCNCC3)CCCCC2)cc1,-9.57,–
CC(=O)N1CCN(C(=O)CNC(=O)Nc2ccc(C)cc2)CC1,-10.5,–
CC(=O)N1CCN(C(=O)C2(NC(=O)Nc3ccc(C(F)(F)F)cc3)CCCC2)CC1,-19.7,–
O=S(=O)(Nc1cc(C(F)(F)F)ccc1N1CCCCC1)c1ccc(F)cc1,-15.4,–
CC(=O)N1CCN(C(=O)C2(NC(=O)NCCc3ccccc3)CCCCC2)CC1,-20.8,–
CC(=O)N1CCN(C(=O)[C@@H]2CCN2C(=O)Nc2ccc(C)cc2)CC1,-11.2,–
Cn1cnc(S(=O)(=O)Nc2cc(C(F)(F)F)ccc2N2CCCCC2)c1,17.9,–
COc1ccc(C(=O)Nc2cc(C(F)(F)F)ccc2N2CCOCC2)cc1S(=O)(=O)O,-6.57,–
O=[N+]([O-])c1ccc(S(=O)(=O)Nc2cc(C(F)(F)F)ccc2N2CCCCC2)c([N+](=O)[O-])c1,-4.1,–
O=[N+]([O-])c1cccc(S(=O)(=O)Nc2cc(C(F)(F)F)ccc2N2CCCCC2)c1,-15.1,–
COc1ccc(C(=O)O)cc1S(=O)(=O)Nc1cc(C(F)(F)F)ccc1N1CCCCC1,–,inactive
COc1ccc(C(=O)Nc2cc(C(F)(F)F)ccc2N2CCCC2)cc1S(=O)(=O)O,-14.3,–

# Reference: PubChem BioAssay AID1117290 (Broad Institute, 2014)
